From paper PMC6212790, “How bacterial xenogeneic silencer rok distinguishes foreign from self DNA in its resident genome”
In all, about 33,000 sequences were measured (“e-score”: median about -0.037, highest 2% from about 0.34 on). The list comes from a sample in which the highest values are over-represented; it also holds similar and randomly drawn sequences.

Target: T1, GST-Rok (full length) (Bacillus subtilis subsp. subtilis str. …, UniProt O34857 1-191)
T1 sequence: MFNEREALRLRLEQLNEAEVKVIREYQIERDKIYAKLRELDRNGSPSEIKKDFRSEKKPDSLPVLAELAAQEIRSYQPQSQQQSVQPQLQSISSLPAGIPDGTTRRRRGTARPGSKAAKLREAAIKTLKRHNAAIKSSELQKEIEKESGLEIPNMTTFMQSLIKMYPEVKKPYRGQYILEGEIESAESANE
Assay: protein binding microarray; Rok is a gene silencer of Bacillus subtilis; high values mean tight binding
Conditions: protein: recombinant; tags: GST (pTH5325, pDEST15-Magic modified); dsDNA, one strand shown
How it was run: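 Each has a 25-mer constant primer and a 35-mer variable part from a de Bruijn sequence of order 10, covering every non-palindromic 8-mer at least 32 times (palindromic 16). Preference for each 8-mer is given as a rank-based, unitless enrichment score (E-score). Its range runs from 0.5 (most favored) to −0.5 (most disfavored).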

Row | Sequence | binding signal [E-score]
1 | GTCTACAC | -0.0482
2 | CTTATGAC | 0.247
3 | GAGGCATC | -0.172
4 | AACATCAA | 0.0614
5 | AATATGTA | 0.416
6 | AAACTACC | 0.475
7 | GGATACTA | 0.211
8 | GGTACATA | 0.196
9 | AGTACGTA | 0.332
10 | TACTACAA | 0.357
11 | GTTAGATA | 0.241
12 | AAAAACCG | -0.0149
13 | ATTTGGGA | -0.131
14 | TGTACTAA | 0.0689
15 | AATAGATC | 0.14
16 | AGTAGTGA | 0.0919
17 | ATGTTATA | 0.35
18 | CGCGCTGA | 0.105
19 | ACTGGTGG | -0.172
20 | ACAAGCCT | -0.083
21 | CGCGTTAG | 0.07
22 | GAAAATAA | 0.145
23 | ACTATATC | 0.331
24 | CGTTACTA | 0.34
25 | ATATAGTA | 0.456

Row | Sequence | binding signal [E-score]
26 | GAGATATA | 0.157
27 | TTGTACAA | 0.387
28 | AAAAGTTC | 0.114
29 | GTTGATCA | -0.00765
30 | CCATATTA | 0.165
31 | AAGTTTTG | 0.00498
32 | GTATATAC | 0.432
33 | TCGTAGAA | 0.131
34 | CTAGTAGA | 0.404
35 | CAAACTTA | 0.162
36 | GATGTAGA | 0.209
37 | ACTGTGGA | -0.123
38 | TAAGGTAA | 0.0381
39 | AATATATG | 0.33
40 | AGATCTAG | 0.167
41 | ACCATGTG | -0.159
42 | CTATAATC | 0.279
43 | GCATGTTA | 0.0472
44 | GGTTAGTA | 0.0365
45 | ATCTACTC | 0.251
46 | ATAGTAAT | 0.392
47 | TTTATAAA | 0.367
48 | CAAAGCTC | -0.0842
49 | CGGACTCA | -0.0715
50 | CGATATAA | 0.357

Row | Sequence | binding signal [E-score]
51 | CAAGTTGC | -0.00109
52 | CGTATGGA | 0.128
53 | ATATCTAG | 0.346
54 | ACCTACAA | 0.265
55 | ACAATCGG | 0.00195
56 | ACACTAAA | 0.174
57 | AGTAGGTC | 0.069
58 | CCTACCAC | 0.224
59 | CTACCATA | 0.328
60 | CTCGCGAG | -0.0252
61 | CAAAGACC | -0.0604
62 | CAAACTAC | 0.43
63 | GAAAATAC | 0.351
64 | ATATCCGG | 0.237
65 | ACAAACTC | 0.155
66 | TAACTAGA | 0.224
67 | CAACTAGA | 0.247
68 | GTAGATAA | 0.407
69 | GGCTCTAA | 0.0778
70 | ATTATATA | 0.468
71 | AGGTGTCA | -0.0859
72 | AGCAGCAG | -0.124
73 | CTGTACAA | 0.0838
74 | GTCTGGCA | -0.182
75 | ACATATTA | 0.345

Row | Sequence | binding signal [E-score]
76 | ATTGGTGA | 0.0777
77 | AATTTTAG | 0.222
78 | ACGCTTGC | -0.1
79 | GCGATATA | 0.342
80 | CAAGCGTA | -0.175
81 | CTACATAG | 0.153
82 | ACGAACGA | -0.116
83 | TCGCACAA | 0.0863
84 | CGATACGA | -0.0427
85 | ACTTAACC | 0.121
86 | GAGTACGA | 0.0148
87 | ATCAATGA | 0.0966
88 | CGAGTAAC | 0.156
89 | ACCGAGCG | -0.175
90 | AATGGTAT | 0.309
91 | ATTTTACA | 0.311
92 | TGTTGTAA | 0.142
93 | ACTACCAG | 0.238
94 | CAGTAGTA | 0.343
95 | AGTACTTA | 0.349
96 | AAAACTGT | -0.0241
97 | CCCGACGA | -0.104
98 | GACTAAAA | 0.123
99 | GATCGATA | 0.269
100 | AGCCAAAT | 0.0925

Row | Sequence | binding signal [E-score]
101 | CTGGTAAC | 0.176
102 | CGTAGAAC | 0.0102
103 | GTGACGGA | -0.136
104 | TTATGCAA | 0.154
105 | TGCATTAA | 0.25
106 | ATAGATTG | 0.316
107 | ACGGTAGA | 0.365
108 | ACATATGT | 0.401
109 | GGAAACTA | 0.362
110 | CTACCAAC | 0.164
111 | GTAGTACA | 0.236
112 | CTAGTTGA | 0.226
113 | ATTAAGTA | 0.347
114 | CCTGGTCA | -0.133
115 | CTAGTTGC | 0.281
116 | CGTGCCTA | -0.0621
117 | AATAATAG | 0.388
118 | AACATCTA | 0.236
119 | ATGTACAG | 0.3
120 | CAAGAAAA | -0.0182
121 | ATATATTC | 0.34
122 | ATTGTTTC | 0.228
123 | CGTAAAAA | 0.0957
124 | CTATTTAA | 0.0252
125 | ATACTTAA | 0.0668

Row | Sequence | binding signal [E-score]
126 | AAGCGCAG | -0.165
127 | AGGGTGAA | -0.17
128 | CTTTATAC | 0.226
129 | GCGCGGTA | 0.073
130 | CGTTCTGA | -0.0208
131 | CAATAATG | 0.0655
132 | CCTCTCTA | -0.198
133 | CGATATAC | 0.239
134 | CTATCTTC | 0.11
135 | AGATAGTC | 0.0258
136 | AGGTTGAC | -0.156
137 | AGCGACAG | -0.152
138 | ATACAAAT | 0.32
139 | CTTGTCTC | 0.0221
140 | AAACTACA | 0.408
141 | CTATGTAA | 0.185
142 | GAATGTAC | 0.303
143 | ACTACCAC | 0.347
144 | ATATTTAG | 0.287
145 | GACTACCA | 0.095
146 | ATGTAAAT | 0.376
147 | TTAGTAAA | 0.237
148 | CAATGGTA | 0.322
149 | GAACTACA | 0.222
150 | GGTCTACA | 0.0329

Row | Sequence | binding signal [E-score]
151 | ATTATAAA | 0.157
152 | CTAAATAG | 0.172
153 | ACCTTCTG | -0.0843
154 | TATCGATA | 0.376
155 | AATCTAAC | 0.189
156 | GCCGCTCA | -0.181
157 | CGTCGTTC | -0.0713
158 | ATATACAG | 0.282
159 | GTACTAAA | 0.241
160 | GGTAACTA | 0.305
161 | AGTAATAT | 0.402
162 | GAAATGTA | 0.351
163 | GATAAATA | 0.313
164 | ATACGTAA | 0.323
165 | AACTATCG | 0.316
166 | AATCTAGA | 0.349
167 | AATGAATT | 0.29
168 | AAATATCC | 0.127
169 | ATGGGCTA | 0.0395
170 | ATTTATTG | 0.348
171 | TGTGAGAA | 0.216
172 | ATTACTGC | 0.138
